Measurements taken from PubChem BioAssay (EPA / NIEHS).
Values joined by “and” are separate entries in the source; they are usually repeats but may differ in a detail not shown here. Equal values may be shown once. The source holds several records for some structures; these can differ, active in one and inactive in another. Active and inactive are the calls of the source. The calls were made as follows: active = hit-call score of the fitted dose curve at least 0.9, where 1 is the maximum; inactive = score below 0.9.

What was measured:
Details in all cases: mRNA level, 48 h; actives raise or lower the signal
[1] = read-out: Forkhead box O1 (FOXO1), FOXO1 (gene 2308); test: LTEA_HepaRG_FOXO1: Life Technologies and Expression Analysis (LTEA) Assay for Forkhead box O1 (FOXO1) using HepaRG (AID 2283456)
Summary of the method: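 Using one lot of HepaRG hepatic cells kept in 0.5% DMSO, the team applied test chemicals in duplicate, half-log dilutions from 100 uM, for 48 h. Expression, normalised to ACTB/GAPDH/POLR2A, was compared with vehicle in either direction.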

[2] = read-out: growth arrest and DNA damage 45 (GADD45A), GADD45A (gene 1647); test: LTEA_HepaRG_GADD45A: Life Technologies and Expression Analysis (LTEA) Assay for growth arrest and DNA damage 45 (GADD45A) using HepaRG (AID 2283458)
Summary of the method: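 GADD45A expression was measured by TaqMan qRT-PCR against three housekeeping genes (ACTB, GAPDH, POLR2A) after 48 h treatment of HepaRG cells. Eight-point half-log series up to 100 uM in 0.5% DMSO, run in duplicate.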

[3] = read-out: Forkhead box O3 (FOXO3), FOXO3 (gene 2309); test: LTEA_HepaRG_FOXO3: Life Technologies and Expression Analysis (LTEA) Assay for Forkhead box O3 (FOXO3) using HepaRG (AID 2283459)
Summary of the method: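 Gene-expression endpoint: FOXO3 transcript level by qRT-PCR in HepaRG cultures treated 48 h with chemicals up to 100 uM (half-log, 0.5% DMSO vehicle).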

[4] = read-out: ABC Transporter (ABCB1), ABCB1 (gene 5243); test: LTEA_HepaRG_ABCB1: Life Technologies and Expression Analysis (LTEA) Assay for ABC Transporter (ABCB1) using HepaRG (AID 2283460)
Summary of the method: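 Human liver HepaRG line treated 48 h with up to 100 uM compound (eight half-log points, 0.5% DMSO); ABCB1 mRNA change fitted bidirectionally against DMSO controls.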

[5] = read-out: growth arrest and DNA damage 45 (GADD45B), GADD45B (gene 4616); test: LTEA_HepaRG_GADD45B: Life Technologies and Expression Analysis (LTEA) Assay for growth arrest and DNA damage 45 (GADD45B) using HepaRG (AID 2283461)
Summary of the method: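 HepaRG, ~100,000 cells/well, 48 h plating; serum-free induction medium; cpd 100 uM top, half-log x8, 0.5% DMSO, duplicate, 48 h; lysis in RLT, RNA isolation, qRT-PCR; norm ACTB/GAPDH/POLR2A; bidirectional fit vs DMSO.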

[6] = read-out: ABC Transporter (ABCC3), ABCC3 (gene 8714); test: LTEA_HepaRG_ABCC3: Life Technologies and Expression Analysis (LTEA) Assay for ABC Transporter (ABCC3) using HepaRG (AID 2283462)
Summary of the method: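 Human HepaRG, 48 h dosing, 8-pt half-log series from 100 uM, 0.5% DMSO vehicle, duplicates. ABCC3 mRNA by TaqMan qRT-PCR, housekeeping-normalized; bidirectional curve fit vs DMSO.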

[7] = read-out: ABC Transporter (ABCB11), ABCB11 (gene 8647); test: LTEA_HepaRG_ABCB11: Life Technologies and Expression Analysis (LTEA) Assay for ABC Transporter (ABCB11) using HepaRG (AID 2283463)
Summary of the method: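 Using HepaRG cultures held in 0.5% DMSO, chemicals were tested at half-log dilutions from 100 uM for 48 h. Induction or suppression of ABCB11 mRNA, normalized to ACTB, GAPDH and POLR2A, was fitted bidirectionally against vehicle.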

[8] = read-out: ABC Transporter (ABCC2), ABCC2 (gene 1244); test: LTEA_HepaRG_ABCC2: Life Technologies and Expression Analysis (LTEA) Assay for ABC Transporter (ABCC2) using HepaRG (AID 2283464)
Summary of the method: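 HepaRG, 48 h post-plating; serum-free induction medium; cpd 8-pt, 100 uM top, half-log, 0.5% DMSO, duplicate, 48 h. Readout: ABCC2 mRNA by qRT-PCR, norm. ACTB/GAPDH/POLR2A. Bidirectional fit vs DMSO baseline.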

[9] = read-out: Broad substrate specificity ATP-binding cassette transporter ABCG2 (Homo sapiens) (UniProt Q9UNQ0); test: LTEA_HepaRG_ABCG2: Life Technologies and Expression Analysis (LTEA) Assay for ABC Transporter (ABCG2) using HepaRG (AID 2283465)
Summary of the method: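 Gene expression of ABCG2 in HepaRG liver cells is quantified by qRT-PCR following 48 h exposure across an eight-point series topping at 100 uM. Values come from bidirectional fitting relative to DMSO vehicle.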

[10] = read-out: ATP-citrate lyase (ACLY), ACLY (gene 47); test: LTEA_HepaRG_ACLY: Life Technologies and Expression Analysis (LTEA) Assay for ATP-citrate lyase (ACLY) using HepaRG (AID 2283466)
Summary of the method: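 ACLY expression changes in human HepaRG liver cells are quantified by qRT-PCR after 48 h exposure to test chemicals (maximum 100 uM, half-log steps). Values are fitted in both directions relative to 0.5% DMSO vehicle.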

[11] = read-out: Peroxisomal acyl-coenzyme A oxidase 1 (ACOX1) gene, ACOX1 (gene 51); test: LTEA_HepaRG_ACOX1: Life Technologies and Expression Analysis (LTEA) Assay for Peroxisomal acyl-coenzyme A oxidase 1 (ACOX1) gene using HepaRG (AID 2283467)
Summary of the method: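 Human HepaRG hepatic cultures, 48 h treatment with test chemicals up to 100 uM. ACOX1 expression read by qRT-PCR relative to 0.5% DMSO vehicle.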

[12] = read-out: Alkaline Phosphatase, Placental (ALPP) gene, ALPP (gene 250); test: LTEA_HepaRG_ALPP: Life Technologies and Expression Analysis (LTEA) Assay for Alkaline Phosphatase, Placental (ALPP) gene using HepaRG (AID 2283468);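 as to AC50: differentiated human HepaRG liver cells in serum-free induction medium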
Summary of the method: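 HepaRG, 48 h plating then 48 h dosing, serum-free induction medium, 0.5% DMSO. 8 conc, half-log, max 100 uM, duplicates. Endpoint: ALPP transcript by qRT-PCR, housekeeping-normalized; gain or loss fitted vs DMSO.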

[13] = read-out: Bcl-2 (BAD) gene, BAD (gene 572); test: LTEA_HepaRG_BAD: Life Technologies and Expression Analysis (LTEA) Assay for Bcl-2 (BAD) gene using HepaRG (AID 2283469)
Summary of the method: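 Activity values reflect up- or down-regulation of BAD mRNA in human HepaRG hepatic cells treated 48 h in serum-free medium, with eight-point half-log dosing capped at 100 uM and 0.5% DMSO vehicle.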

[14] = read-out: Bcl-2 (BAX) gene, BAX (gene 581); test: LTEA_HepaRG_BAX: Life Technologies and Expression Analysis (LTEA) Assay for Bcl-2 (BAX) gene using HepaRG (AID 2283470)
Summary of the method: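 Gene expression measured by Fluidigm qRT-PCR with three housekeeping genes for normalisation. HepaRG cells, plated 48 h beforehand, treated 48 h at up to 100 uM (8-point, half-log) in 0.5% DMSO. Bidirectional fitting versus DMSO.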

[15] = read-out: adenosine kinase (ADK) gene, ADK (gene 132); test: LTEA_HepaRG_ADK: Life Technologies and Expression Analysis (LTEA) Assay for adenosine kinase (ADK) gene using HepaRG (AID 2283471)
Summary of the method: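 Following 48 h exposure of HepaRG cells in 0.5% DMSO (top concentration 100 uM, duplicate wells), ADK mRNA induction or suppression was measured by qRT-PCR, normalised to ACTB/GAPDH/POLR2A, and fitted bidirectionally relative to vehicle.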

[16] = read-out: Alpha-fetoprotein (AFP) gene, AFP (gene 174); test: LTEA_HepaRG_AFP: Life Technologies and Expression Analysis (LTEA) Assay for Alpha-fetoprotein (AFP) gene using HepaRG (AID 2283472)
Summary of the method: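 AFP transcript measured by TaqMan qRT-PCR with three housekeeping genes for normalization, after 48 h chemical treatment of HepaRG cells (top 100 uM, half-log steps, 0.5% DMSO). Gain or loss fitted against vehicle.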

BCL2L11 (gene 10018) = test: LTEA_HepaRG_BCL2L11: Life Technologies and Expression Analysis (LTEA) Assay for Bcl-2 (BCL2L11) gene using HepaRG (AID 2283473)
Summary of the method: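 Read-out is BCL2L11 transcript level by qRT-PCR, normalized to three housekeeping genes and fitted bidirectionally against 0.5% DMSO vehicle. HepaRG cells received chemicals for 48 h in serum-free induction medium, 100 uM down in half-log dilutions.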

[17] = read-out: Apolipoprotein A-V (APOA5) gene, APOA5 (gene 116519); test: LTEA_HepaRG_APOA5: Life Technologies and Expression Analysis (LTEA) Assay for Apolipoprotein A-V (APOA5) gene using HepaRG (AID 2283474)
Summary of the method: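 Readout is APOA5 transcript level by qRT-PCR on Fluidigm dynamic arrays, normalized to three housekeeping genes. HepaRG cultures received chemicals for 48 h at up to 100 uM (half-log steps, 0.5% DMSO), with gain or loss scored relative to DMSO.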

[18] = read-out: Apoptosis regulator Bcl-2 (Homo sapiens) (UniProt P10415); test: LTEA_HepaRG_BCL2: Life Technologies and Expression Analysis (LTEA) Assay for Bcl-2 gene using HepaRG (AID 2283475)
Summary of the method: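 qRT-PCR of BCL2 transcript, normalized to three housekeeping genes (ACTB, GAPDH, POLR2A), after 48 h chemical exposure of HepaRG cells; concentrations top 100 uM with half-log dilutions, 0.5% DMSO vehicle, duplicates; changes up or down fitted relative to vehicle.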

Measured: AC50

Broad substrate specificity ATP-binding cassette transporter ABCG2 (Homo sapiens), sequence (Q9UNQ0 whole entry, looked up): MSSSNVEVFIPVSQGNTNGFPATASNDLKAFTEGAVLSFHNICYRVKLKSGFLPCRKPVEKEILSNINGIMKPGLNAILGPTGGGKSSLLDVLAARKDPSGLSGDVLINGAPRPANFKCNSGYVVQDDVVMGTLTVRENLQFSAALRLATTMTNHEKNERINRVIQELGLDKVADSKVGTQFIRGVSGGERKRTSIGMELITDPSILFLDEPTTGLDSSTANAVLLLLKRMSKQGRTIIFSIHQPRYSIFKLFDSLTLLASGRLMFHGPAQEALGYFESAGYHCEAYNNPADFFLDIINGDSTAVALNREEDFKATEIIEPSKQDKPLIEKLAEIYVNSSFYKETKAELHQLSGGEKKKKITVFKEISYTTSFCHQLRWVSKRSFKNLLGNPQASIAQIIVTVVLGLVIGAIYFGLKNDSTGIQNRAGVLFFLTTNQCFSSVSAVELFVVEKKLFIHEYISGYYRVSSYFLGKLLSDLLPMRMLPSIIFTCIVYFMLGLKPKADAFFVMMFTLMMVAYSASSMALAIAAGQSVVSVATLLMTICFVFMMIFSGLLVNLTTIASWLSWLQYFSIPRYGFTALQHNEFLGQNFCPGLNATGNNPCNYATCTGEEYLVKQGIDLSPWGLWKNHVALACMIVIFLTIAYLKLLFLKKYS
Apoptosis regulator Bcl-2 (Homo sapiens), sequence (P10415 whole entry, looked up): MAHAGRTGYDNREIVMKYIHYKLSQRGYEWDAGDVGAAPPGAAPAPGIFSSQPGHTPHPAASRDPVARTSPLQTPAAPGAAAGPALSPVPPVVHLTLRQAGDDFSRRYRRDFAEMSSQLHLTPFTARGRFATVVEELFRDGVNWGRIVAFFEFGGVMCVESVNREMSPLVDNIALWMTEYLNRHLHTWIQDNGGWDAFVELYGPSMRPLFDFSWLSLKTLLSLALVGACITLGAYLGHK

CCOC(=O)C(Cl)Cc1cc(-n2nc(C)n(C(F)F)c2=O)c(F)cc1Cl (stereo not given)
active: [4] 50 µM
inactive: [1] | [2] | [3] | [5] | [6] | [7] | [8] | [9] | [10] | [11] | [12] | [13] | [14] | [15] | [16] | BCL2L11 (gene 10018) | [17] | [18]

CS/C(C)=N/OC(=O)N(C)SN(C)C(=O)O/N=C(\C)SC
active: [7] 33.6 µM
inactive: [1] | [2] | [3] | [4] | [5] | [6] | [8] | [9] | [10] | [11] | [12] | [13] | [14] | [15] | [16] | BCL2L11 (gene 10018) | [17] | [18]

CO/C=C(/C(=O)OC)c1ccccc1Oc1cc(Oc2ccccc2C#N)ncn1
inactive: [3] | [4] | [6] | [8] | [10] | [13] | [15]
active: [1] 77.3 µM and 70.5 µM and 71.8 µM | [2] 87.3 µM and 74.6 µM and 95.4 µM | [4] 23.5 µM | [5] 94.1 µM and 82.7 µM and 84.7 µM | [6] 22.1 µM and 26.1 µM | [7] 45.4 µM and 63 µM and 40.5 µM | [8] 86.9 µM and 83.9 µM | [9] 32 µM and 25.5 µM and 12.6 µM | [11] 50 µM and 63.3 µM | [12] 41.4 µM and 50 µM and 34 µM | [14] 77.2 µM and 69 µM and 72.1 µM | [16] 37.9 µM and 69.5 µM and 25.5 µM | BCL2L11 (gene 10018) 84.5 µM and 73.8 µM and 84.6 µM | [17] 91.8 µM and 78 µM and 74.3 µM | [18] 86.3 µM and 85.9 µM and 86.9 µM

CCCN(CCC)c1c([N+](=O)[O-])cc(S(N)(=O)=O)cc1[N+](=O)[O-]
inactive: [1] | [2] | [3] | [5] | [7] | [9] | [10] | [11] | [12] | [13] | [14] | [15] | [16] | BCL2L11 (gene 10018) | [17] | [18]
active: [1] 90.2 µM | [2] 85.9 µM | [3] 93.9 µM and 76.9 µM | [4] 89.8 µM and 84.8 µM and 82.3 µM | [5] 93.5 µM and 93.2 µM | [6] 93.6 µM and 74.3 µM and 90.4 µM | [7] 82 µM | [8] 92.1 µM and 82.3 µM and 84.7 µM | [9] 15.8 µM | [10] 94.3 µM | [11] 77.5 µM | [13] 74.1 µM | [15] 80.6 µM | [16] 15.8 µM | BCL2L11 (gene 10018) 95.3 µM and 84.3 µM

OC(c1ccc(Cl)cc1)(c1cncnc1)c1ccccc1Cl (stereo not given)
active: [1] 79 µM | [2] 72.4 µM | [4] 28.5 µM | [5] 66.2 µM | [7] 89.4 µM | [8] 2.46 µM | [10] 12.6 µM | [11] 92.8 µM | [12] 61.5 µM | [14] 66.4 µM | [16] 80 µM | [17] 72.9 µM | [18] 75.1 µM
inactive: [3] | [6] | [9] | [13] | [15] | BCL2L11 (gene 10018)
